HIV Env fusion: blocks HIV Env-driven cell-cell fusion. inhibition, % at 12.3 µM. actives 1.1% (n = 360,000). HeLa-JRFL Env/CEM21 cell fusion, luciferase;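 active = mean replicate inhibition score of at least 50 and every replicate individually at or above 50; inconclusive = only one of the two criteria met; inactive = mean below 50 and not all replicates reaching 50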;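 also: 0% = plate neutral controls and 100% = maraviroc near 300 nM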
INS-1E GSIS act: primary screen for activators of insulin secretion dependent on glucose, INS-1E cells, GLuc reporter luminescence. actives 0.61% (n = 370,000). INS-1E GLuc reporter insulin secretion, 2-3 h. AID 743287. activation, % at 16.6 µM;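 active = lowest replicate activation of at least 40%, so every replicate reaches that level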;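 also: 0% = median of neutral control wells and 100% = median of IBMX positive control wells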
NSD2 inh: NSD2 (human) methyltransferase inhibition | O96028 | NSD2 peptide methylation, AlphaScreen, 120 min | inhibition, % at 12.5 µM | actives 0.54% (n = 310,000) | AID 743445; in the data active = inhibition above about 50%
PGC1a acetyl inh: lowers PGC1a acetylation signal in U2OS cells. AlphaScreen anti-acetyl-lysine; with virally co-expressed GCN5 acetyltransferase. inhibition, % at 15.6 µM. actives 0.17% (n = 350,000). AID 651687;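 active = every replicate shows inhibition of at least 40%; inconclusive = mean inhibition at least 40% but some replicate below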;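 also: 0% = neutral control wells and 100% = positive control wells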
AF4-AF9 inh: MLL-AF4/AF9 protein interaction inhibition; AlphaScreen, biotin-AF4 peptide binding to FLAG-AF9; inhibition, % at 10 µM; actives 0.47% (n = 350,000); AID 651704;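 active = every replicate reaching a set inhibition limit, whatever the replicate mean, cut at about 25% in these data; inconclusive = mean inhibition reaches that limit but some replicates miss it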;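 also: 0% = plate neutral control median and 100% = total signal loss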
Active calls of the source: *; [ ] = dose if it differs, or a comment. Sampled rows, rich in hits. Any-hit rate of the full collection: about 2.1%.

Screening CCOC(=O)N1CCN(Cc2nc3cc(NC(=O)c4cccs4)ccc3n2C)CC1 returned HIV Env fusion -2.7, INS-1E GSIS act -1.9, NSD2 inh 0.3 and AF4-AF9 inh 0.6.
C=CCOc1ccc(C2NC(=O)NC(C)=C2C(=O)OC)cc1 (stereo not given) was read as HIV Env fusion -33.8 and PGC1a acetyl inh 10.2.
`Cc1ccc(NC(=O)CN(C)c2ccc(S(=O)(=O)N3CCN(C)CC3)cn2)cc1` gave HIV Env fusion 1.7, NSD2 inh 4.0 and PGC1a acetyl inh 1.4.
`Cc1noc(C)c1S(=O)(=O)N(C)C[C@H]1OCCCC[C@H](C)Oc2ccc(NC(=O)c3ccccc3)cc2C(=O)N([C@@H](C)CO)C[C@@H]1C` gave HIV Env fusion -8.5[16.7 µM], INS-1E GSIS act -15.0, PGC1a acetyl inh -10.4 and AF4-AF9 inh 1.3.
Screening CCc1cc(-c2n[nH]c(C)c2-c2nc3ccccc3n2C)c(O)c(CN2CCN(C)CC2)c1O returned INS-1E GSIS act -4.9, NSD2 inh 12.9, PGC1a acetyl inh 2.0 and AF4-AF9 inh 25.2*.
For COC(=O)c1sccc1NC(=O)c1ccco1 the results were HIV Env fusion -29.3 and PGC1a acetyl inh 1.5.
Screening COc1ccc(S(=O)(=O)Nc2ccc3c(c2)C(=O)N([C@H](C)CO)C[C@H](C)[C@H](CN(C)C(=O)Nc2cccc4ccccc24)OCCCC[C@H](C)O3)cc1 returned HIV Env fusion 14.1[16.7 µM], INS-1E GSIS act 0.5 and PGC1a acetyl inh -1.0.
CSc1nc2ccccc2s1 was read as INS-1E GSIS act 20.7, PGC1a acetyl inh -0.2 and AF4-AF9 inh -2.4.
For O=C(c1sccc1-c1ccccc1)N1CCN(S(=O)(=O)c2ccccc2F)CC1 the results were HIV Env fusion 65.8*, INS-1E GSIS act -28.5, NSD2 inh 1.8 and AF4-AF9 inh -4.2.
For O=C(CCN1C(=O)c2ccccc2C1=O)N(CCO)Cc1ccccc1 the results were HIV Env fusion -18.8, NSD2 inh 12.3 and PGC1a acetyl inh 15.0.
For CCNc1nc(NCC)nc(N(C#N)C(C)C)n1 the results were HIV Env fusion -16.7, INS-1E GSIS act 47.8*, NSD2 inh -12.9, PGC1a acetyl inh 6.4 and AF4-AF9 inh 4.1.
For CCCc1c(-c2ccc(OC)cc2)ncn1CCc1ccccc1OC the results were HIV Env fusion 13.3 and INS-1E GSIS act -36.8.
Screening CC1CN(c2nc3ccccc3nc2C(C#N)C(=O)OC2CCCCC2)CC(C)O1 (stereo not given) returned HIV Env fusion 58.8* and NSD2 inh -1.2.
For COC(=O)CN(c1ccc2c(c1)OCCO2)S(=O)(=O)c1ccccc1 the results were NSD2 inh -2.4 and PGC1a acetyl inh 0.7.
For COc1ccc(OC)c2sc(N(CCN(C)C)C(=O)c3ccc4ccccc4c3)nc12 the results were HIV Env fusion -5.4, INS-1E GSIS act -11.6, NSD2 inh 26.8, PGC1a acetyl inh -0.9 and AF4-AF9 inh 27.9*.
Screening O=C(c1ccc(=O)oc1)N1CCCc2ccccc21 returned NSD2 inh 91.7* and PGC1a acetyl inh 8.2.
Screening N#Cc1c(NC(=O)c2ccccc2Cl)n(Cc2ccccc2)c2nc3ccccc3nc12 returned HIV Env fusion 19.8, INS-1E GSIS act -31.0, NSD2 inh 98.2* and AF4-AF9 inh 2.5.
For COC(=O)C1=C(C)N(Cc2cccc(C(F)(F)F)c2)C(=NCc2cccc(C(F)(F)F)c2)NC1c1ccc(Cl)cc1 (stereo not given) the results were HIV Env fusion inconclusive and INS-1E GSIS act 784.7*.
Cc1cc(C)nc(NS(=O)(=O)c2ccc(NC(=O)Nc3ccccc3)cc2)n1 was read as HIV Env fusion -1.5, INS-1E GSIS act -17.6, NSD2 inh 35.8, PGC1a acetyl inh 96.8* and AF4-AF9 inh -2.2.
Screening O=C(/C=C/c1ccc([N+](=O)[O-])cc1)N1CCN(Cc2ccccc2)CC1 returned HIV Env fusion -35.2, INS-1E GSIS act 1.8, NSD2 inh -2.1, PGC1a acetyl inh -14.4 and AF4-AF9 inh 1.5.
O=C(CCCc1ccccc1)NCc1cccnc1 was read as HIV Env fusion -20.0, NSD2 inh -1.4 and PGC1a acetyl inh 19.4.
`CC[C@H](NC(=O)[C@H]1O[C@@H](n2cnc3c(=O)[nH]c(N)nc32)[C@H](O)[C@@H]1O)c1ccccc1` gave HIV Env fusion -9.5.
`COc1ccc2nc(C)cc(N/N=C/c3ccc(F)cc3)c2c1` gave HIV Env fusion 89.7*, INS-1E GSIS act 3.2, PGC1a acetyl inh 93.7* and AF4-AF9 inh 4.0.
Screening O=C(NCC1CC1)c1ccc(Nc2nc3ccc(Br)cc3[nH]2)cc1 returned HIV Env fusion -4.9, INS-1E GSIS act -32.5 and PGC1a acetyl inh -2.1.
`CNC(=O)CSc1nnc(C2CC2)n1-c1ccccc1` gave HIV Env fusion -1.0, INS-1E GSIS act 4.6, NSD2 inh -2.8, PGC1a acetyl inh 2.9 and AF4-AF9 inh -0.1.
For c1ccc2c(c1)OCC(CNc1ncnc3sccc13)O2 (stereo not given) the results were HIV Env fusion 56.9*, INS-1E GSIS act -38.8 and NSD2 inh -1.3.
Screening CN(C(=O)c1cccc(NC(=O)Cc2ccc(NC(=O)C3CCN(C(=O)c4ccccc4)CC3)cc2)c1)C1CCC1 returned HIV Env fusion -1.2, INS-1E GSIS act -11.6, PGC1a acetyl inh 0.8 and AF4-AF9 inh 7.7.
For CCOC(=O)c1c(C)[nH]c(C(C)=NNC(=O)c2cccs2)c1C the results were INS-1E GSIS act 53.8*, NSD2 inh 10.7, PGC1a acetyl inh -4.1 and AF4-AF9 inh 2.8.
`CSc1ccc(C(=O)C2CCCN(C(=O)c3ccc4c(c3)no[n+]4[O-])C2)cc1` (stereo not given) gave HIV Env fusion -30.7, INS-1E GSIS act 41.5*, PGC1a acetyl inh 10.7 and AF4-AF9 inh 6.2.
Cc1nc2c(-c3ccc(F)cc3)cnn2c2c1CCC2 was read as HIV Env fusion -37.0, INS-1E GSIS act 43.6*, NSD2 inh -4.7 and AF4-AF9 inh -8.1.

Compound activity: PubChem, Broad Institute
